Source: PubChem BioAssay (University of Kansas High Throughput Screening Laboratory)
Pf apPOL inh: Pf-apPOL DNA polymerase inhibition | Recombinant Pf-apPOL, molecular beacon fluorescence, 1.5 h | inhibition, % at 10 µM | actives 0.25% (n = 210,000) | AID 1794808
mHTT-CaM PPI inh: inhibitors of human mutant huntingtin-calmodulin interaction | P42858 | AlphaScreen His-mHTT/GST-CaM binding, luminescence | inhibition, % at 15 µM | actives 3.6% (n = 190,000) | AID 1671202;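 also: 0% = both proteins with DMSO and 100% = one protein alone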
Target sequence (P42858 whole entry, looked up, stated change not applied): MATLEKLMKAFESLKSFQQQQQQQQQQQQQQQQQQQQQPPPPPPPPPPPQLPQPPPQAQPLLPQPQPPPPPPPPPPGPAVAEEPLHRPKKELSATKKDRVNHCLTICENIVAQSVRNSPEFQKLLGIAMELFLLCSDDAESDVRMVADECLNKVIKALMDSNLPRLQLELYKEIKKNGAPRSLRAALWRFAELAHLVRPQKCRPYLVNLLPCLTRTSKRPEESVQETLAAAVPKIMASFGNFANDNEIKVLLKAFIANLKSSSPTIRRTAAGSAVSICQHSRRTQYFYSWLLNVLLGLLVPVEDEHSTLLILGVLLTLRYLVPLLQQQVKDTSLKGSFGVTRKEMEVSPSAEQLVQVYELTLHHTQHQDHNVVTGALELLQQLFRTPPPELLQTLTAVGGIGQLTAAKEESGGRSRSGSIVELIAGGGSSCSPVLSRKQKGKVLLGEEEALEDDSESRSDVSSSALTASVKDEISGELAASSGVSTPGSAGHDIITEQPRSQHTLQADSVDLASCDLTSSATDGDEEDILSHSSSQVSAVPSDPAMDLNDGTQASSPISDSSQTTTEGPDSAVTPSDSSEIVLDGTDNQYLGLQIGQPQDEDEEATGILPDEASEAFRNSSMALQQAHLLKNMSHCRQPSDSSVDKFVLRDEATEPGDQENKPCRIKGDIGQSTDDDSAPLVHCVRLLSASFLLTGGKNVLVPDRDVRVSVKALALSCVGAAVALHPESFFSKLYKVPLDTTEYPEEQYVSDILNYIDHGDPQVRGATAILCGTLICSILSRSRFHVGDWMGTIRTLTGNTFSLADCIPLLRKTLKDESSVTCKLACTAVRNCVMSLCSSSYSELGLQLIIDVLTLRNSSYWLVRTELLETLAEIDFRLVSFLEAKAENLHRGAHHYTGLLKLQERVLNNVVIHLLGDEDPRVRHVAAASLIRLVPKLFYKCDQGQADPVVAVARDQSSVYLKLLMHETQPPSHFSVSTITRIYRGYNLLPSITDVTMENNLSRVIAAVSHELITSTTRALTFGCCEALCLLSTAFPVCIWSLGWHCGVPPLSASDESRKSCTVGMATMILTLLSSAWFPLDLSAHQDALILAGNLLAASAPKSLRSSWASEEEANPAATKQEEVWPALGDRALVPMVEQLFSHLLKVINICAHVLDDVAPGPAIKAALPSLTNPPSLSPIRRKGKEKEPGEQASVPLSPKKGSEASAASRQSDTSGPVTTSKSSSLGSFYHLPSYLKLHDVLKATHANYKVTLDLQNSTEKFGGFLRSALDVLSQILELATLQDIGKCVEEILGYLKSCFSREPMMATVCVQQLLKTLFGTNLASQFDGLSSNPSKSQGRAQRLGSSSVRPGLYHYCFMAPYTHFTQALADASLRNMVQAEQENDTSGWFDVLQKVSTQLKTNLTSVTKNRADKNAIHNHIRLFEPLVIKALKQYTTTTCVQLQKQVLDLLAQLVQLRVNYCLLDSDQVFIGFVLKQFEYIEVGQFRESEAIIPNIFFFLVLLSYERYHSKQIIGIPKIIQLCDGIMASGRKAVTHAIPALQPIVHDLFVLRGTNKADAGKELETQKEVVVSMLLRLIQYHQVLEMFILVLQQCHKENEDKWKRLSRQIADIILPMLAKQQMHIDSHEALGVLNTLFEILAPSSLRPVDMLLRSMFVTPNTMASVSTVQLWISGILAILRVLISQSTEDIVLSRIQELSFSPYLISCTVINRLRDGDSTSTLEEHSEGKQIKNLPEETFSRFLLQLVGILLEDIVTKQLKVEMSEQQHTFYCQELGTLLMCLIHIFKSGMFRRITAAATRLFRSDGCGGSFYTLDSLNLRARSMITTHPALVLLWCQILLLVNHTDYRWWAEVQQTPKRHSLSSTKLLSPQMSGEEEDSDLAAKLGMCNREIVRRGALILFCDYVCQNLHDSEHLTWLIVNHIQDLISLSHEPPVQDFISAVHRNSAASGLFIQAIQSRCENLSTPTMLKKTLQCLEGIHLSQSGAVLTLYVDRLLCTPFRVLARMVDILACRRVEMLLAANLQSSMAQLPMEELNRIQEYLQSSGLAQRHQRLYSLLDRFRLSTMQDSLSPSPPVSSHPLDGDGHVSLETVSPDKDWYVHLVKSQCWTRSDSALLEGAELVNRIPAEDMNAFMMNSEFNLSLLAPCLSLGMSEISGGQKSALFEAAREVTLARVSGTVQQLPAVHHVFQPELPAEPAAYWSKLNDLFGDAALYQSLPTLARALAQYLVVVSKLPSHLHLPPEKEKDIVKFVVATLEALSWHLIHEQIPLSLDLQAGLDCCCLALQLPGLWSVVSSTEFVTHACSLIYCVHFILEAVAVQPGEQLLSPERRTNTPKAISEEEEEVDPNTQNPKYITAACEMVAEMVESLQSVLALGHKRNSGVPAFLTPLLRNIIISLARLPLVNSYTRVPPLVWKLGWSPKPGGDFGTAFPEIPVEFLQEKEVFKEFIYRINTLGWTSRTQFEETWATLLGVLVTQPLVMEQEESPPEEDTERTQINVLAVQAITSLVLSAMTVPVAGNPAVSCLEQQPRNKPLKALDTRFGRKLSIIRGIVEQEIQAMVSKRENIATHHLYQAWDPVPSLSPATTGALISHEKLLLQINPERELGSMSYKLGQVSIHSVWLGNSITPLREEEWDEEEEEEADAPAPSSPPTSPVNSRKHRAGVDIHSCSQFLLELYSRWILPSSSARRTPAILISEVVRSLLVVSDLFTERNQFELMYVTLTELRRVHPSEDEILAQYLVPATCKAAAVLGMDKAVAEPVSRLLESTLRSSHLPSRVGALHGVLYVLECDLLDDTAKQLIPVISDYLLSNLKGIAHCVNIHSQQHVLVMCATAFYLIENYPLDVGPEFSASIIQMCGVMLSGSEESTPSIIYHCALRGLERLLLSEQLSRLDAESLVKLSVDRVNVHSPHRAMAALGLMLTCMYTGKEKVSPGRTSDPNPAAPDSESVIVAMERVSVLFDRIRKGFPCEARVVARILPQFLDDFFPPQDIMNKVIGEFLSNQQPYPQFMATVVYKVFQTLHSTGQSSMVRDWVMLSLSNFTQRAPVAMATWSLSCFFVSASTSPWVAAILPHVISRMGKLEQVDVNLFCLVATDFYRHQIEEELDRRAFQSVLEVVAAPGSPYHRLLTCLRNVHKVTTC
Numbers without * were called inactive; / = no result given; ! = a repeat was not active. Only a selection was taken, and hits are over-represented in it overall. Rule as the data show it: active = inhibition above about 50%; inactive = the rest.

SMILES	Pf apPOL inh	mHTT-CaM PPI inh
COc1ccc(C)cc1C1=C/C(=C\c2ccc(C)o2)C(=O)O1	2.8	61.0*
Cc1ccc(C(=O)N2CCC(CCNS(=O)(=O)c3ccc(F)cc3)CC2)cc1	-1.6	53.2*
CC1CC(C)CN(C(=O)c2ccc(Cl)cc2[N+](=O)[O-])C1 (stereo unspecified)	1.6	0.0
Cc1ccccc1CC(=O)NC1CCN(c2ccc(F)cc2)C1=O (stereo unspecified)	0.6	-0.2
COc1ccccc1C(=O)Nc1ccccc1Oc1ccccc1	12.1	-15.1
O=C(Nc1nc2c(s1)CN(C(=O)COc1ccccc1)CC2)c1cnccn1	10.7	9.1
Cc1ccc(NS(=O)(=O)c2cccc3c2C(=O)c2ccccc2C3=O)c(C)c1	-5.1	57.0*
CC1=C(C#N)C(=O)NC(=O)/C1=C\c1ccc(-c2cc([N+](=O)[O-])ccc2Cl)o1	12.1	1.0
Cc1ccc(NC(=O)N2CCCC(CCC(=O)NCc3ccc(Cl)cc3)C2)cc1 (stereo unspecified)	-5.0	10.6
COc1ccc(C)cc1S(=O)(=O)n1nc(C)cc1C	-3.1	-21.4
CC1CCc2cc(F)cc3c(O)c(C(=O)Nc4ncccc4O)c(=O)n1c23 (stereo unspecified)	-85.2	22.0
CCOC(=O)c1cnc2nc(C)ccc2c1Nc1ccc(F)c(F)c1	-3.7	33.7
N#Cc1ccc(C(=O)N2CCCC(c3ccnc(Nc4ccccc4F)n3)C2)cc1 (stereo unspecified)	-0.3	0.3
CN(C)CCCNC(=O)C12CC3CC(CC(C3)C1)C2	/	-5.4
CC1CC(C)CN(S(=O)(=O)c2cc(C(=O)Nc3ccc(Br)cc3)ccc2F)C1 (stereo unspecified)	-0.5	4.0
N=C1NC(=O)/C(=C\c2ccc(-c3cccc(C(F)(F)F)c3)o2)S1	-1.2	43.0
COc1cc(CN2C(=O)c3c(C)nc4ccccc4c3C2=O)cc(OC)c1OC	-1.5	-1.0
O=[N+]([O-])c1ccc(C2Nc3ccc(Cl)cc3C(c3ccccc3)O2)cc1 (stereo unspecified)	-5.0	82.0*
COc1ccc(OC)c(NC(=O)C2CC(=O)N(c3ccc4oc(C)nc4c3)C2)c1 (stereo unspecified)	-2.7	5.9
Cc1cccc(-n2nc3c(c2NC(=O)COc2ccccc2)CS(=O)(=O)C3)c1C	-5.2	5.0
CCOC(=O)COc1ccc2c(c1)OC(=Cc1ccc(Br)cc1)C2=O	-3.6	2.3
O=C(COc1ccccc1[N+](=O)[O-])Nc1cc(C(=O)O)cc(C(=O)O)c1	1.0	-6.4
COc1ccc(OC)c(C2Sc3ccccc3NC3=C2C(=O)c2ccccc23)c1 (stereo unspecified)	-54.7	71.0*
N#Cc1csc2c1CCCC2	/	-5.4
O=C(Nc1nc(-c2ccccn2)cs1)c1ccccc1[N+](=O)[O-]	-131.1	100.2*
SMILES	Pf apPOL inh	mHTT-CaM PPI inh
COc1cccc(CNC(=O)C2CCN(c3nc4cccnc4s3)CC2)c1OC	0.6	-14.9
O=C(CSc1ccc(Cl)cc1)Nc1ccc([N+](=O)[O-])cc1	-7.1	-2.0
CCOc1ccc(NC(=O)C2CCN(c3cc(=O)n(C)c(=O)n3CC)CC2)cc1	-1.8	60.7*
O=c1[nH]c2ccc(Br)cc2c(-c2ccccc2)c1CN1CCCCC1	-3.1	100.0*
O=C1c2cccnc2C(=O)N1Cc1ccc(Cl)cc1	-4.9	14.0
Cc1cc(C)cc(NC(=O)c2cccnc2-c2cccs2)c1	-1.0	-0.8
Cc1ccc2[nH]c3nc4nncn4nc3c2c1	-2.4	-0.5
O=C1Nc2ccc(Br)cc2/C1=C\c1c(Cl)cccc1Cl	2.8	100.0*
Fc1ccc(C2=Nc3ccc(F)cc3NC(c3ccccc3)=N2)cc1	-3.1	7.0
COc1ccc(OC)c(NC(=O)c2cccnc2)c1	-2.2	2.3
Cc1ccc(-c2cc(C(=O)N3CCN(c4ccccn4)CC3)c(C)[nH]2)cc1	-1.9	77.4*
O=C(c1cccc2c1NC(c1ccc(Cl)cc1Cl)C1CC=CC21)N1CCOCC1 (stereo unspecified)	13.4	16.0
CC1=CC(C)C(CNCCN2CCNCC2)C(C)C1 (stereo unspecified)	0.3	2.0
Cc1oc(C2CCN(C(=O)c3ccc(C(F)(F)F)cc3)CC2)nc1C(=O)N1CCCCC1	1.7	20.6
COc1ccc(O)c(C2=Nc3ccccc3N=C(c3cccc([N+](=O)[O-])c3)C2)c1	-2.4	57.0*
O=C(Nc1ccccc1)N1CCN(Cc2nc3cccnc3n2-c2ccccc2)CC1	0.3	3.8
CCCn1cc(C2=CCN(C(=O)Nc3cc(Cl)ccc3C)CC2)c2cccnc21	-5.6	4.8
CCOc1cc2c(c([N+](=O)[O-])c1)NC(c1ccc(Cl)cc1)C1CC=CC21 (stereo unspecified)	-1.1	41.0
O=C(NCc1ccco1)c1cc2n(n1)C(C(F)(F)F)CC(c1ccco1)N2 (stereo unspecified)	-6.4	7.2
COc1cc(C=C2SC(=S)N(C(C)C(=O)O)C2=O)cc(Br)c1O (stereo unspecified)	-117.7	38.7
O=S(=O)(Cc1ccccc1)N1CCC(Oc2cccc(C(F)(F)F)c2)CC1	-8.0	-25.2
Cc1cc(F)ccc1NC(=O)C1CCN(c2cc(C(=O)N3CCCC3)ccn2)CC1	0.6	4.1
CC1CC(Nc2ccccc2)c2ccccc2N1 (stereo unspecified)	-1.6	18.6
CC(=O)N(CCC1(Cc2ccccc2)CCOC(C)(C)C1)Cc1ccccc1 (stereo unspecified)	-0.6	55.8*
Cc1cccc(C(=O)N2CCC(N3CCN(Cc4ccc(F)cc4)C3=O)CC2)c1	-7.1	11.9
SMILES	Pf apPOL inh	mHTT-CaM PPI inh
N=C1S/C(=C\c2ccc(-c3cccc(C(F)(F)F)c3)o2)C(=O)N1c1nonc1N	-3.3	56.0*
COCOCCn1cc(CN2CCS(=O)(=O)N(Cc3ccc(-c4ccc(F)nc4)cc3)C(CC(C)C)C2=O)nn1 (stereo unspecified)	5.5	50.1*
CC(=O)NC(c1ccc(Cl)cc1Cl)c1cc(Cl)c2cccnc2c1O (stereo unspecified)	-9.6	100.0*
C(=Nc1nc2c(s1)CCc1ccccc1-2)c1ccc2c(c1)OCO2	-9.6	/
O=C(c1ccn(C(=O)Nc2ccccc2)n1)N1CCOCC1	-1.1	-2.4
O=C(c1cc(F)cc(F)c1)N1CCC(CCOc2cccc(F)c2)CC1	-2.4	-30.6
Cc1ccccc1Cn1cc(SCC(=O)N2CCOCC2)c2ccccc21	1.1	30.0
N#CC(=CN1CCc2ccccc2C1)C(=O)c1cccs1	-4.0	/
Cc1ccc(S(=O)(=O)N2CCc3nc(NC(=O)c4cccnc4)sc3C2)cc1	-3.8	-0.6
O=C(/C=C/c1cn(-c2ccccc2)nc1-c1cccnc1)c1cccs1	0.0	51.7*
CCN1CCN(Cc2c(O)ccc3c2OC(=Cc2c[nH]c4ccccc24)C3=O)CC1	-5.9	54.0*
Cn1cc(C(=O)NCCc2cccs2)nn1	-6.5	-4.0
COc1cc(CN2CCN(c3ccc(C(C)=O)cc3)CC2)cc(I)c1O	-1.8	55.3*
COc1cc(/C=c2\sc3nc4ccccc4n3c2=O)cc([N+](=O)[O-])c1O	1.2	57.0*
c1coc(CN2CCCC(OCc3nc(-c4ccncc4)no3)C2)c1 (stereo unspecified)	-0.8	-0.6
Cc1cccc(C(=O)N2CCCC(C(=O)NCc3ccccc3Cl)C2)c1 (stereo unspecified)	-8.3	30.4
COc1cc(CN2CCc3nc(Nc4ccccc4)ncc3C2)ccc1OC(C)C	-0.6	57.2*
CC(=O)NC(/C=C/c1ccccc1)c1cc([N+](=O)[O-])c2cccnc2c1O (stereo unspecified)	7.5	100.0*
COc1cc(OC)c(C2C(C#N)=C(N)SC(N)=C2C#N)cc1OC	/	70.5*
O=C(C1CCCCC1)N1CCC(Cc2ccccc2)CC1	8.7	-16.8
O=C(CSc1ccc(-c2ccccn2)nn1)Nc1ccc(F)c(F)c1	-5.8	99.4*
O=C(CSc1nnc(-c2ccco2)c(-c2ccco2)n1)Nc1ccc2c(c1)OCO2	-2.7	75.0*
COc1ccc(OC)c(NC(=O)N2CCc3nc[nH]c3C2)c1	-0.5	19.4
